# Reference: ChEMBL document CHEMBL4296182, “CO-ADD screening of NIH NCI Diversity Set V”
# For part of these data: Entries with a potency or affinity are not part of this list.
# What was measured:
# [1] = tested on: Staphylococcus aureus; test: Antibacterial activity against Staphylococcus aureus MRSA ATCC 43300 (CO-ADD:GP_020); MIC in CAMBH media using NBS plates, by Resazurin F(560/590); assay type: functional; settings: Concentration 20 uM, ASSAY_TEST Inhibition of Bacterial Growth, detection method Resazurin, Fluorescence (ex560/em590), MEDIA CAMHB, plate type 384well, CORNING #3640, time 18 hr
# [2] = tested on: Acinetobacter baumannii; test: Antibacterial activity against Acinetobacter baumannii ATCC 19606 (CO-ADD:GN_034); MIC in CAMBH media using NBS plates, by Resazurin F(560/590); assay type: functional; settings: Concentration 20 uM, ASSAY_TEST Inhibition of Bacterial Growth, detection method Resazurin, Fluorescence (ex560/em590), MEDIA CAMHB, plate type 384well, CORNING #3640, time 18 hr
# [3] = tested on: Escherichia coli; test: Antibacterial activity against Escherichia coli ATCC 25922 (CO-ADD:GN_001); MIC in CAMBH media using NBS plates, by Resazurin F(560/590); assay type: functional; settings: Concentration 20 uM, ASSAY_TEST Inhibition of Bacterial Growth, detection method Resazurin, Fluorescence (ex560/em590), MEDIA CAMHB, plate type 384well, CORNING #3640, time 18 hr
# [4] = tested on: Klebsiella pneumoniae; settings: Concentration 20 uM; ASSAY_TEST Inhibition of Bacterial Growth; detection method Absorption (OD600); MEDIA CAMHB; plate type 384well; NBS; CORNING #3640; time 18 hr
# [5] = tested on: Candida albicans; settings: 20 µM
# [6] = tested on: Cryptococcus neoformans; settings: Concentration 20 uM; ASSAY_TEST Inhibition of Fungal Growth; detection method Resazurin; Absorption (OD600-OD570); plate type 384well; NBS; CORNING #3640
SMILES,Inhibition [1] [%],Inhibition [2] [%],Inhibition [3] [%],Inhibition [4] [%],Inhibition [5] [%],Inhibition [6] [%]
Nc1ncnc2c1ncn2C=C=CCO,13.44,8.12,-2.59,6.59,1.58,-2.86
Nc1ccnn1-c1ccccc1,7.55,-6.56,2.95,26.2,2.01,-2.01
Cc1cc2cc3c(=O)[nH]c(=O)cc-3n(CC(O)C(O)C(O)CO)c2cc1C (stereo unspecified),10.31,8.52,-0.29,10.28,-1.58,-7.62
Cc1ccc(-c2cc(C(=O)O)c3ccccc3n2)c(C)c1,11.92,8.6,-3.13,18.95,8.35,-6
O=C(NC(=S)Nc1cccc2c(O)cccc12)c1cccc(Br)c1,25.64,-2.51,14.87,10.97,12.3,-5.01
NC1=NC(c2ccc(Cl)cc2)N(c2ccc(S(N)(=O)=O)cc2)C(N)=N1 (stereo unspecified),-8.08,15.66,1.13,8.28,-0.99,-3.51
Cn1c(=O)c2c(ncn2CCOC(=O)C(C)(C)Oc2ccc(Cl)cc2)n(C)c1=O [THEOFIBRATE],-5.55,-11.51,14.7,11.96,0.53,-5.77
COc1cccc(-c2nnc(N)o2)c1,11.58,-10.93,4.71,8.97,1.68,-2.41
CCCCNC(=O)Nc1ccccc1CC,14.67,10.42,0.25,11.35,3.55,-6.96
CC1CO/C(=C2\C(=O)OCC2C)C1 (stereo unspecified),4.79,-14.17,10.92,2.95,41.2,-12.83
c1ccc2c(c1)-c1cccc3cncc-2c13,1.08,-2.19,3.18,7.94,12.2,-10.41
CCOC(CNCc1cc(C)c2[nH]c3ccccc3c2c1C)OCC,11.65,-1.22,3.76,8.4,1.3,-11.65
CCOC(=O)c1c(N=C(S)NC)sc2c1CCCC2,-2.15,0.51,7.45,1.7,6.72,-11.99
Cc1ccc(C(=N)Nc2ccccc2)cc1,11.04,15.63,1.43,18.31,3.37,-4.07
CCN(CC)CCN1C(=O)c2cccc3cc(N)cc(c23)C1=O,-0.77,7.97,10.46,12.53,-0.17,-5.58
CC1=CC(C)(C)N=C(S)N1c1cccc2cc(S(=O)(=O)O)ccc12,-5.5,9.59,-20.55,7.04,8.59,39.69
Sc1ncc2cnccn12,-4.23,-8.79,10.26,3.96,0.86,-12.71
Nc1nc(N)c(/N=N/c2ccc(S(N)(=O)=O)cc2)c(O)n1,11.8,-8.6,-8.26,23.84,0.97,-15.08
NS(=O)(=O)c1ccc(NC(=S)NC(=O)c2ccco2)cc1,17.92,4.84,10.07,4.06,1.47,-12.16
CN(C)c1ccc(/C=N/NC(=O)c2cnc3ccccc3c2)cc1,17.84,9.63,3.71,14.91,2.44,3.68
COc1cccc(OCC(O)CN2CCN(c3ccc(Cl)cc3)CC2)c1 (stereo unspecified),13.17,4.14,2.15,0.79,0.05,-12.54
CC(C)(C)N1CC(OC(N)=O)C1,21.14,-14.09,8.01,8.74,1.7,-9.34
CCOC(=O)c1[nH]c(CO)c(C(=O)OCC)c1C,12.97,11.05,2.06,19.54,9.36,-4.6
O=C1c2ccccc2C(=O)c2c(Nc3ccc(CCO)cc3)ccc(O)c21,19.9,1.68,9.39,4.66,-0.52,-4.75
CC1CCCC(CC(=O)O)(CC(=O)O)C1 (stereo unspecified),-13.43,0.95,-5.78,6.3,2.72,-2.12
O=C1CSC(=S)N1/N=C/c1c[nH]c2ccc(Br)cc12,-3.88,11.83,4.81,26.71,19.6,-14.16

SMILES,Inhibition [1] [%],Inhibition [2] [%],Inhibition [3] [%],Inhibition [4] [%],Inhibition [5] [%],Inhibition [6] [%]
Cc1cnc2c(N)cc(C)c(C)c2c1,23.12,-5.88,9.48,9.31,23.1,-10.43
CCCCCCCCCCC(C(=O)O)C1(C(=O)O)CCC(=O)O1 (stereo unspecified),8.92,10.41,4.35,3.55,8.22,-9.1
CCSc1nc(O)cc(O)n1,23.71,-7.74,11.78,13.65,4.28,3.85
Cn1c(=O)c2nc(SCc3ccccn3)[nH]c2n(C)c1=S,8.4,9.84,-0.48,14.94,0.94,-2.39
O=C(O)c1ccccc1-n1c2ccccc2c2ccccc21,10.38,6.58,7.31,10.24,4.15,-5.74
Cn1ncc2c(Nc3cccc(Cl)c3)nc(Nc3cccc(Cl)c3)nc21,15.88,-2.31,4.26,11.58,-1.22,-11.25
CC(C)NC(=O)Nc1cccc(Cl)c1,12.4,7.15,6.41,8.52,-1.88,-9.01
Nc1ccc2c(c1)nnn2-c1ccccc1,10.19,-3.79,12.06,-7.86,-4.43,-12.32
CN(C)c1nc(Cl)nc2c1nc(Cl)n2C1CCCCO1 (stereo unspecified),8.01,-7.69,0.28,5.28,1.95,-3.53
CC1=C(c2ccccc2)C=NNCC1=O,7.06,-11.86,19.62,15.54,3.87,-8.22
C=C1S/C(=N\c2c(C)cccc2Cl)N(C(=O)c2sc3ccccc3c2Cl)C12CCCCC2,4.2,0.82,-2.79,4.92,5.73,0.57
CCOc1ccc(NC(=O)Nc2cc(C(C)C)c(O)cc2C)cc1,12.02,-0.68,-2.75,20.87,4.16,-21.1
Oc1cc(-c2nn[nH]n2)nc(O)n1,15.18,-5.46,13.37,14.33,1.84,0.69
Cc1nc(O)c2c3c(sc2n1)CCCC3,1.78,-6.79,6.4,-0.52,-0.04,-11.89
Nc1nnc(-c2cccnc2)s1,-3.99,-10.83,3.28,-1.35,0.77,-10.94
N#CC1C=Cc2c(ccc3ccccc23)N1C(=O)c1ccccc1 (stereo unspecified),29.76,-9.2,7.35,24.48,11.9,2.44
C=CCc1ccccc1OCC(=O)O,3.16,-9.95,10.02,15.59,5.01,1.51
COc1ccc(C(=O)O)nc1C,-3.26,-9.48,11.67,7.05,-1.1,-14
CC(=O)Nc1ccc2cc3ccc(NC(C)=O)cc3nc2c1,13.51,10.7,0.73,15.61,3.5,-4.12
COc1ccc2c(=O)cc(-c3cccnc3)oc2c1OC,4.17,8.21,2.42,26.45,9.13,-11.85
O=c1nc(Nc2cccc(Cl)c2)oc2cc(Cl)oc(=O)c12,6.93,3.28,2.7,6.71,20.4,-13.47
N#Cc1ccc(NC2c3ccccc3CC2O)cc1 (stereo unspecified),-13.68,-7.5,-15.24,3.05,0.94,8.31
NC(=O)c1cc(Br)cc(C2CCCCC2)c1O,12.02,-1.26,2.39,15.38,2.63,-10.76
O=C(Cn1ccc(=O)[nH]c1=O)Nc1nccs1,4.05,-8.5,10.86,12.12,0.84,-10.28
COc1c(C=O)c2c(c(OC)c1OC)-c1ccc(OC)c(=O)cc1[C@@H](NC(C)=O)CC2,-5.44,-11.93,15.89,9.96,0.57,-7.77
